Experimental data reported in PubChem BioAssay (NCI).
Compounds without any hit were thinned out: in the full panel of roughly 83,000, 20% have a hit.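 Growth was measured after 48 h exposure to one concentration of compound in 96-well plates. Values under 10 count as active.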 A number with no mark means an inactive call. Active and inactive are the calls of the source.

How the values were obtained:
Assay in all cases: NCI-60 one-dose screen, 48 h (100 = growth as untreated, 0 = no growth, -100 = all killed)
Settings in all cases: 10 µM
DU-145 prostate = test system: DU-145 prostate
K-562 leukemia = test system: K-562 leukemia
MALME-3M melanoma = test system: MALME-3M melanoma
MDA-MB-231 breast = test system: MDA-MB-231 breast
RXF 393 renal = test system: RXF 393 renal
SF-268 CNS = test system: SF-268 CNS
SF-295 CNS = test system: SF-295 CNS
SF-539 CNS = test system: SF-539 CNS
UACC-257 melanoma = test system: UACC-257 melanoma
M14 melanoma = test system: M14 melanoma

SMILES | growth (DU-145 prostate) | growth (K-562 leukemia) | growth (MALME-3M melanoma) | growth (MDA-MB-231 breast) | growth (RXF 393 renal) | growth (SF-268 CNS) | growth (SF-295 CNS) | growth (SF-539 CNS) | growth (UACC-257 melanoma) | growth (M14 melanoma)
FC(F)(F)c1ccc(-c2cnc(Br)nc2NC2CCCCCC2)cc1 | 74.9% | 10.6% | -42.4% (active) | 62.4% | 52.7% | 43.6% | -33.2% (active) | 82.4% | -1.23% (active) | 23.1%
Clc1cc(Cl)c(OCCCCCCN2CCNCC2)c(Cl)c1 | 67.1% | -43.6% (active) | 50.1% | -8.55% (active) | 24.1% | 55.3% | -37.8% (active) | 49% | -1.75% (active) | -43.9% (active)
COc1c(-c2c3sc(=O)[nH]c3nc3c2c(=O)[nH]n3C(C)C)cc2c(c1OC)OCO2 | 108% | 86% | 80.3% | 108% | 110% | 102% | 88.3% | 94.8% | 99.7% | 93.8%
c1ccc(OCCC[P+](c2ccccc2)(c2ccccc2)c2ccccc2)cc1 | 21.4% | 1.76% (active) | 16.5% | 11.9% | 31.6% | 18% | -30.7% (active) | 13.6% | -10.9% (active) | 14.1%
CC1(CO)CCCC12OCCO2 (stereo not given) | 117% | 100% | 113% | 104% | 100% | 110% | 82.3% | 96.2% | 99.8% | 106%
Cc1nc2scc(-c3ccc(Cl)cc3)n2c(=O)c1CCN1CCOCC1 | 115% | 80.6% | 100% | 78.3% | 118% | 102% | 70.7% | 100% | 108% | 97.8%
CCc1c(C)[nH]c(=O)c(C(N)=O)c1C#N | 115% | 114% | 103% | 102% | 108% | 105% | 98.1% | 92.9% | 92.5% | 97.5%
Cc1cc(C)c(C(=O)OC(C)CNC2CCCCC2)c(C)c1 (stereo not given) | 106% | 81.2% | 108% | 102% | 105% | 99.7% | 97.7% | 99.2% | 97.7% | 90.5%
COC(=O)[C@]12CC[C@@H](C)[C@H](C)[C@@H]1C1=CC[C@@H]3[C@@]4(C)C/C(=N\O)[C@H](O)[C@@]5(C)COC(=C45)C[C@@]3(C)[C@]1(C)CC2 | -94.8% (active) | -58.4% (active) | -71.1% (active) | -59.3% (active) | -73.4% (active) | -78.6% (active) | -88.5% (active) | -75.2% (active) | -90.5% (active) | -82.3% (active)
COC(=O)[C@]12CC[C@@H](C)[C@H](C)[C@@H]1C1=CC[C@@H]3[C@@]4(C)C[C@@H](O)[C@H](O)[C@@](C)(CO)[C@@H]4[C@H](O)C[C@@]3(C)[C@]1(C)CC2 | -82.5% (active) | -31.7% (active) | -55.9% (active) | -66.3% (active) | -81.6% (active) | -31% (active) | -78.5% (active) | -58.4% (active) | -85.1% (active) | -71.3% (active)
